Data taken from PubChem BioAssay AID1159580 (chemical genetic matrix, 2015).
About 2,000 (36%) of roughly 5,500 compounds were called active. Not shown: some 18% with an inconclusive outcome. Rule as the data show it: active = normalized growth mostly below about 0.91 (no sharp cut-off); inconclusive = no clear call, values can overlap the other calls; inactive = mostly above about 0.92. The list shows a part of the results.

Assay: chemical genetic growth profiling, strain panel (AID 1159580);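 also: tested at 20 µM; growth read once vehicle control cultures reached saturation at 30 °C; 1 = growth at the plate median or of vehicle wells; lower values mean less growth of the strain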
Conditions: S. cerevisiae deletion strains, growth OD
[1] = locus YDL101C, strain DUN1, stronger effect = lower value
[2] = locus YHR030C, strain SLT2, stronger effect = lower value

Measured: normalized growth

CC(C)(C)C(=O)NC(=S)Nc1cccc(C(F)(F)F)c1
active: locus YAL013W, strain DEP1, stronger effect = lower value 0.925 | locus YDL134C, strain PPH21, stronger effect = lower value 0.804 | [2] 0.527 | locus YLR039C, strain RIC1, stronger effect = lower value 0.401 | locus YLR085C, strain ARP6, stronger effect = lower value 0.397 | locus YLR262C, strain YPT6, stronger effect = lower value 0.474 | locus YML094W, strain GIM5, stronger effect = lower value 0.846 | locus YNL298W, strain CLA4 (second series), stronger effect = lower value 0.676 | locus YNR030W, strain Alg12, stronger effect = lower value 0.722 | locus YOL006C, strain TOP1, stronger effect = lower value 0.238 | locus YPL055C, strain LGE1, stronger effect = lower value 0.785 | locus YPL241C, strain CIN2, stronger effect = lower value 0.755 | locus YPR135W, strain CTF4, stronger effect = lower value 0.569
inactive: locus YBR229C, strain ROT2, stronger effect = lower value 0.989 | [1] 0.984 | locus YDR150W, strain NUM1, stronger effect = lower value 0.91 | locus YEL061C, strain CIN8, stronger effect = lower value 0.944 | locus YGR078C, strain PAC10, stronger effect = lower value 0.959 | locus YGR229C, strain SMI1, stronger effect = lower value 0.959 | locus YHR087W, strain rtc3, stronger effect = lower value 0.99 | locus YJL187C, strain SWE1, stronger effect = lower value 0.987 | locus YJR043C, strain POL32, stronger effect = lower value 0.957 | locus YJR075W, strain HOC1, stronger effect = lower value 0.977 | locus YLR058C, strain SHM2 (second series), stronger effect = lower value 0.966 | locus YMR219W, strain ESC1, stronger effect = lower value 0.978 | locus YMR263W, strain SAP30, stronger effect = lower value 0.953 | locus YNL153C, strain GIM3, stronger effect = lower value 0.955 | locus YNL322C, strain KRE1, stronger effect = lower value 0.984

Fc1cccc(F)c1NC(=S)Nc1cc(C(F)(F)F)cc(C(F)(F)F)c1
active: locus YLR113W, strain HOG1, stronger effect = lower value 0.742 | locus YPL256C, strain CLN2, stronger effect = lower value 0.829
inactive: locus YAR019C, strain CDC15, stronger effect = lower value 0.979 | locus YBL105C, strain PKC1, stronger effect = lower value 0.979 | locus YBR135W, strain CKS1, stronger effect = lower value 0.981 | locus YBR136W, strain MEC1, stronger effect = lower value 0.982 | locus YBR160W, strain CDC28, stronger effect = lower value 0.982 | locus YDL017W, strain CDC7, stronger effect = lower value 0.992 | locus YDL028C, strain MPS1, stronger effect = lower value 0.975 | [1] 0.991 | locus YDL108W, strain KIN28, stronger effect = lower value 0.984 | locus YDL132W, strain cdc53, stronger effect = lower value 0.979 | locus YDL214C, strain PRR2, stronger effect = lower value 0.907 | locus YDR052C, strain DBF4, stronger effect = lower value 0.987 | locus YDR054C, strain cdc34, stronger effect = lower value 0.978 | locus YDR226W, strain ADK1, stronger effect = lower value 0.986 | locus YDR477W, strain SNF1, stronger effect = lower value 0.948 | locus YER123W, strain YCK3, stronger effect = lower value 0.907 | locus YER133W, strain GLC7, stronger effect = lower value 0.933 | locus YFL009W, strain cdc4, stronger effect = lower value 0.976 | locus YFL029C, strain CAK1, stronger effect = lower value 0.976 | locus YFR003C, strain YPI1, stronger effect = lower value 0.981 | locus YFR019W, strain FAB1, stronger effect = lower value 0.98 | locus YFR028C, strain CDC14, stronger effect = lower value 0.977 | locus YGR040W, strain KSS1, stronger effect = lower value 0.954 | locus YGR052W, strain FMP48, stronger effect = lower value 0.933 | locus YGR092W, strain DBF2, stronger effect = lower value 0.967 | [2] 0.981 | locus YHR079C, strain IRE1, stronger effect = lower value 0.85 | locus YHR082C, strain KSP1, stronger effect = lower value 1.01 | locus YHR205W, strain SCH9, stronger effect = lower value 0.87 | locus YIL147C, strain SLN1, stronger effect = lower value 0.981 | locus YJL095W, strain BCK1, stronger effect = lower value 0.862 | locus YJL128C, strain PBS2, stronger effect = lower value 0.919 | locus YJL157C, strain FAR1, stronger effect = lower value 0.923 | locus YJR016C, strain ILV3, stronger effect = lower value 0.979 | locus YJR066W, strain TOR1 (second series), stronger effect = lower value 0.931 | locus YJR066W, strain TOR1, stronger effect = lower value 1.06 | locus YKL048C, strain ELM1, stronger effect = lower value 0.934 | locus YKL067W, strain YNK1, stronger effect = lower value 0.931 | locus YKL101W, strain HSL1, stronger effect = lower value 0.91 | locus YKL193C, strain SDS22, stronger effect = lower value 0.977 | locus YKL203C, strain TOR2, stronger effect = lower value 1.02 | locus YLR133W, strain CKI1, stronger effect = lower value 0.948 | locus YLR403W, strain SFP1, stronger effect = lower value 0.974 | locus YML070W, strain DAK1, stronger effect = lower value 0.907 | locus YMR001C, strain CDC5, stronger effect = lower value 0.981 | locus YMR205C, strain PFK2 (second series), stronger effect = lower value 0.95 | locus YMR277W, strain FCP1, stronger effect = lower value 0.975 | locus YNL006W, strain LST8, stronger effect = lower value 0.977 | locus YNL020C, strain ARK1, stronger effect = lower value 0.932 | locus YNL161W, strain CBK1, stronger effect = lower value 0.98 | locus YNL183C, strain NPR1, stronger effect = lower value 0.98 | locus YNL207W, strain RIO2, stronger effect = lower value 0.985 | locus YNL222W, strain SSU72, stronger effect = lower value 0.979 | locus YNL307C, strain MCK1 (second series), stronger effect = lower value 0.918 | locus YOL078W, strain AVO1, stronger effect = lower value 0.977 | locus YOL136C, strain PFK27, stronger effect = lower value 0.928 | locus YOR061W, strain CKA2, stronger effect = lower value 0.953 | locus YOR119C, strain RIO1, stronger effect = lower value 0.997 | locus YOR231W, strain MKK1, stronger effect = lower value 0.91 | locus YOR329C, strain SCD5, stronger effect = lower value 0.986 | locus YPL031C, strain PHO85, stronger effect = lower value 0.942 | locus YPL153C, strain RAD53, stronger effect = lower value 0.939 | locus YPL204W, strain HRR25, stronger effect = lower value 0.936 | locus YPL209C, strain IPL1, stronger effect = lower value 0.991 | locus YPR025C, strain CCL1, stronger effect = lower value 0.982 | locus YPR106W, strain ISR1, stronger effect = lower value 0.981 | locus YPR111W, strain DBF20, stronger effect = lower value 0.972 | strain NNK1, stronger effect = lower value 0.974 | strain TSCII, stronger effect = lower value 0.98
